{"source": "a collection of fitness landscapes (doi:10.1016/j.celrep.2020.107928)", "parents": {"B1": {"name": "Caulobacter ParB omega fusion; a variant is named by its letters at X, in order, B8GW30 (parent)", "chain": "MESVVVGEPGMSEGRRGLGRGLSALLGEVDAAPAQAPGEQLGGSREAPIEILQRNPDQPRRTFREEDLEDLSNSIREKGVLQPILVRPSPDTAGEYQIVAGERAWRAAQRAGLKTVPIMVRELDDLAVLEIGIIENVQRADLNVLEEALSYKVLMEKFERTQENIAQTIGKSXSHVANXMRLLXLPDEVQSYLVSGELTAXHARAIAAAADPVALAKQIIEGGLSVRETEALARKAPNLSAGKSKGGRPPRVKDTDTQALESDLSSVLGLDVSIDHRGSTGTLTITYATLEQLDDLCNRLTRGI"}}, "note": "In all, about 81,000 sequences were measured (“one-hybrid fitness for binding NBS DNA”: median about -0.1, highest 2% from about 0.36 on). The sample as a whole holds a higher share of the highest values than the screen did."}
{"variants_of": "B1", "assay": "one-hybrid fitness for binding NBS DNA (the Noc-binding site; scaled: cognate 1, non-cognate 0); higher = stronger binding", "settings": "with NBS DNA site", "how_it_was_run": "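Pre- and post-selection plasmids were Illumina-sequenced, three replicate libraries were pooled, and any variant with under 10 reads was removed. The libraries were Caulobacter ParB with four specificity codons randomised, selected in E. coli USO through a HIS3 reporter whose site is 19 bp from the promoter. Cells grew 48 hours at 37°C on M9 without histidine, with 0.1 mM IPTG and 5 mM 3-AT. Fitness is the log change in variant-to-wild-type read ratio, rescaled against cognate and non-cognate.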"}
{"variant": "DLIW", "one-hybrid fitness for binding NBS DNA": "≤ 0.2"}
{"variant": "GYPG", "one-hybrid fitness for binding NBS DNA": "≤ 0.2"}
{"variant": "MTVA", "one-hybrid fitness for binding NBS DNA": "≤ 0.2"}
{"variant": "ELQY", "one-hybrid fitness for binding NBS DNA": "≤ 0.2"}
{"variant": "NMPC", "one-hybrid fitness for binding NBS DNA": "≤ 0.2"}
{"variant": "YMLA", "one-hybrid fitness for binding NBS DNA": "≤ 0.2"}
{"variant": "PNNH", "one-hybrid fitness for binding NBS DNA": "≤ 0.2"}
{"variant": "STTR", "one-hybrid fitness for binding NBS DNA": "≤ 0.2"}
{"variant": "GQTC", "one-hybrid fitness for binding NBS DNA": "≤ 0.2"}
{"variant": "PTRL", "one-hybrid fitness for binding NBS DNA": "≤ 0.2"}
{"variant": "ITAS", "one-hybrid fitness for binding NBS DNA": "≤ 0.2"}
{"variant": "QHAD", "one-hybrid fitness for binding NBS DNA": "≤ 0.2"}
{"variant": "QHAT", "one-hybrid fitness for binding NBS DNA": 0.41}
{"variant": "QHFT", "one-hybrid fitness for binding NBS DNA": 0.312}
{"variant": "IDNR", "one-hybrid fitness for binding NBS DNA": 0.348}
{"variant": "HTGM", "one-hybrid fitness for binding NBS DNA": "≤ 0.2"}
{"variant": "DSKV", "one-hybrid fitness for binding NBS DNA": "≤ 0.2"}
{"variant": "QRAF", "one-hybrid fitness for binding NBS DNA": 0.302}
{"variant": "QSFS", "one-hybrid fitness for binding NBS DNA": 0.256}
{"variant": "QSAS", "one-hybrid fitness for binding NBS DNA": 0.356}
{"variant": "QRAH", "one-hybrid fitness for binding NBS DNA": 0.583}
{"variant": "QCFS", "one-hybrid fitness for binding NBS DNA": 0.397}
{"variant": "QRAP", "one-hybrid fitness for binding NBS DNA": 0.264}
{"variant": "QCAS", "one-hybrid fitness for binding NBS DNA": 0.451}
{"variant": "QRAE", "one-hybrid fitness for binding NBS DNA": 0.332}
{"variant": "QPFS", "one-hybrid fitness for binding NBS DNA": "≤ 0.2"}
{"variant": "QPAS", "one-hybrid fitness for binding NBS DNA": "≤ 0.2"}
{"variant": "QRAS", "one-hybrid fitness for binding NBS DNA": 0.684}
{"variant": "QRAD", "one-hybrid fitness for binding NBS DNA": 0.25}
{"variant": "LCKS", "one-hybrid fitness for binding NBS DNA": "≤ 0.2"}
{"variant": "STRH", "one-hybrid fitness for binding NBS DNA": "≤ 0.2"}
{"variant": "SLSS", "one-hybrid fitness for binding NBS DNA": "≤ 0.2"}
{"variant": "AMPP", "one-hybrid fitness for binding NBS DNA": "≤ 0.2"}
{"variant": "HDRS", "one-hybrid fitness for binding NBS DNA": "≤ 0.2"}
{"variant": "NECS", "one-hybrid fitness for binding NBS DNA": "≤ 0.2"}
{"variant": "AAGK", "one-hybrid fitness for binding NBS DNA": "≤ 0.2"}
{"variant": "QPEY", "one-hybrid fitness for binding NBS DNA": "≤ 0.2"}
{"variant": "QCAQ", "one-hybrid fitness for binding NBS DNA": "≤ 0.2"}
{"variant": "QCAC", "one-hybrid fitness for binding NBS DNA": "≤ 0.2"}
{"variant": "QRFP", "one-hybrid fitness for binding NBS DNA": 0.201}
{"variant": "QRFQ", "one-hybrid fitness for binding NBS DNA": 0.226}
{"variant": "QRAC", "one-hybrid fitness for binding NBS DNA": 0.391}
{"variant": "QRFD", "one-hybrid fitness for binding NBS DNA": "≤ 0.2"}
{"variant": "QRFS", "one-hybrid fitness for binding NBS DNA": 0.597}
{"variant": "QCAM", "one-hybrid fitness for binding NBS DNA": "≤ 0.2"}
{"variant": "QRAM", "one-hybrid fitness for binding NBS DNA": 0.404}
{"variant": "QRAQ", "one-hybrid fitness for binding NBS DNA": 0.412}
{"variant": "QRFM", "one-hybrid fitness for binding NBS DNA": 0.22}
{"variant": "QRFC", "one-hybrid fitness for binding NBS DNA": 0.289}
{"variant": "QSIQ", "one-hybrid fitness for binding NBS DNA": "≤ 0.2"}
{"variant": "KPVS", "one-hybrid fitness for binding NBS DNA": "≤ 0.2"}
{"variant": "YYMR", "one-hybrid fitness for binding NBS DNA": "≤ 0.2"}
{"variant": "RFQM", "one-hybrid fitness for binding NBS DNA": "≤ 0.2"}
{"variant": "GDHK", "one-hybrid fitness for binding NBS DNA": "≤ 0.2"}
{"variant": "LAMD", "one-hybrid fitness for binding NBS DNA": "≤ 0.2"}
{"variant": "SSIR", "one-hybrid fitness for binding NBS DNA": "≤ 0.2"}
{"variant": "QCAN", "one-hybrid fitness for binding NBS DNA": "≤ 0.2"}
{"variant": "QRAN", "one-hybrid fitness for binding NBS DNA": 0.39}
{"variant": "QRFN", "one-hybrid fitness for binding NBS DNA": 0.353}
{"variant": "RKKD", "one-hybrid fitness for binding NBS DNA": "≤ 0.2"}
{"variant": "RKVD", "one-hybrid fitness for binding NBS DNA": "≤ 0.2"}
{"variant": "RCKY", "one-hybrid fitness for binding NBS DNA": 0.318}
{"variant": "RKYY", "one-hybrid fitness for binding NBS DNA": "≤ 0.2"}
{"variant": "RKKS", "one-hybrid fitness for binding NBS DNA": 0.653}
{"variant": "RKVN", "one-hybrid fitness for binding NBS DNA": "≤ 0.2"}
{"variant": "RKVS", "one-hybrid fitness for binding NBS DNA": 0.426}
{"variant": "RKVY", "one-hybrid fitness for binding NBS DNA": "≤ 0.2"}
{"variant": "RKKY", "one-hybrid fitness for binding NBS DNA": 0.38}
{"variant": "RKRY", "one-hybrid fitness for binding NBS DNA": 0.366}
{"variant": "RKKP", "one-hybrid fitness for binding NBS DNA": "≤ 0.2"}
{"variant": "RKDY", "one-hybrid fitness for binding NBS DNA": "≤ 0.2"}
{"variant": "HLAI", "one-hybrid fitness for binding NBS DNA": "≤ 0.2"}
{"variant": "KRLI", "one-hybrid fitness for binding NBS DNA": "≤ 0.2"}
{"variant": "TRHK", "one-hybrid fitness for binding NBS DNA": "≤ 0.2"}
{"variant": "TTRF", "one-hybrid fitness for binding NBS DNA": "≤ 0.2"}
{"variant": "RAYA", "one-hybrid fitness for binding NBS DNA": "≤ 0.2"}
{"variant": "ISTD", "one-hybrid fitness for binding NBS DNA": "≤ 0.2"}
{"variant": "AALA", "one-hybrid fitness for binding NBS DNA": "≤ 0.2"}
{"variant": "TDSY", "one-hybrid fitness for binding NBS DNA": "≤ 0.2"}
{"variant": "AIFT", "one-hybrid fitness for binding NBS DNA": "≤ 0.2"}
{"variant": "PYDR", "one-hybrid fitness for binding NBS DNA": "≤ 0.2"}
{"variant": "VNLC", "one-hybrid fitness for binding NBS DNA": "≤ 0.2"}
{"variant": "PDQF", "one-hybrid fitness for binding NBS DNA": "≤ 0.2"}
{"variant": "RKKN", "one-hybrid fitness for binding NBS DNA": 0.252}
{"variant": "RKKH", "one-hybrid fitness for binding NBS DNA": 0.465}
{"variant": "RKVH", "one-hybrid fitness for binding NBS DNA": 0.211}
